Results on 7 compounds are retold here after PubChem BioAssay (NCI).

The panel holds about 83,000 compounds, 20% with a hit somewhere; the sample as a whole holds those more often.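 Cell lines were cultured in 96-well plates, exposed to a single compound concentration, and assessed for percent growth 48 hours later.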 Values without a mark were called inactive. Activity calls are given as the source filed them. The calls were made as follows: active = growth percent below 10; inactive = the rest.

Experiment in all cases: NCI-60 one-dose screen, 48 h (100 = growth as untreated, 0 = no growth, -100 = all killed)
Holding throughout (conditions): 10 µM unless noted

The test system of assay [1] is SR leukemia.
Assay [2] deals with OVCAR-8 ovarian.
Assay [3] concerns OVCAR-5 ovarian.
Assay [4] deals with OVCAR-4 ovarian.
The subject of assay [5] is IGROV1 ovarian.
Assay [6] has as its system OVCAR-3 ovarian.
The test system of assay [7] is HS 578T breast.
The subject of assay [8] is NCI/ADR-RES ovarian.
Assay [9] has as its system T-47D breast.
In assay [10] the test system is BT-549 breast.
Assay [11] relates to MDA-MB-435 melanoma.
The test system of assay [12] is SW-620 colon.
For assay [13], the system named is MCF7 breast.
The subject of assay [14] is HCT-116 colon.
Assay [15] concerns HCC-2998 colon.
The test system of assay [16] is KM12 colon.
Assay [17] deals with SK-OV-3 ovarian.
Assay [18] has as its system RPMI-8226 leukemia.

Consider `CCc1ccccc1NC(=O)c1sc2nc3c(cc2c1N)C(=O)CCC3`, for which the growth in assay [1] is 9.38% (active); in [2], 24.3%; in [3], 33.5%; in [4] it was 60.9%; in assay [5] it was 33.3%; in assay [6], -12.7% (active). Also, the growth in assay [7] was 22.6%; in assay [8] it was 5.24% (active); in assay [9], 23.2%; in assay [10], 48%; in [11], -56.6% (active); in assay [12], 25.7%. The growth in assay [13] was 8.92% (active); in assay [14] it was 26.1%; in assay [15], 24%; in [16], 25.4%.

In the case of `CCN(CC)CC(C)Nc1ccc([N+](=O)[O-])c2sc3ccccc3c(=O)c12` (stereo unspecified), the growth in [1] is -32.3% (active); in [2], 24.6%; in assay [3] it was 53.9%; in assay [4], 32.9%; in assay [17] it was 33.8%; in [5], 22.3%. Moreover, the growth in assay [6] was 36.6%; in assay [7], 27.7%; in [8] it was 34.7%; in assay [9], 31.2%; in assay [10], 60.4%; in [11], 24.1%. Also, the growth in [12] was 19.1%; in [13], 7.9% (active); in [14] it was 24.5%; in assay [15] it was 41.3%; in [16], 29.2%.

In the case of `Nc1c(C(=O)Nc2ccccc2Cl)sc2nc3c(cc12)CCCCCC3`, the growth is 13.2% in [1]; 48.8% in assay [2]; 60.9% in [3]; 43.9% in assay [17]; 25.9% in assay [5]; 21.5% in assay [6]. Besides, the growth is 17.3% in assay [7]; 35% in [8]; 41.4% in assay [9]; 39.8% in [10]; -16.1% (active) in assay [11]; 34.3% in [12]. The growth in assay [13] is 13.8%; in assay [14], 19.2%; in assay [15], 33%; in assay [16], 29.2%.

As to `CN(C)CC(=O)Nc1ccc(Cn2nnc3c2C(=O)c2nnn(Cc4ccc(NC(=O)CN(C)C)cc4)c2C3=O)cc1`, the growth in assay [18] is -34% (active); in [2], -31.6% (active); in assay [3], -35.7% (active); in assay [4], -94.9% (active); in [17], -44% (active); in assay [5] it was -74.4% (active). For the same compound, the growth in assay [6] was -59.1% (active); in assay [7], 7.7% (active); in assay [8] it was 88.6%; in assay [9], -51.7% (active); in assay [10], -89.7% (active); in assay [11] it was -87.5% (active). Besides, the growth in assay [12] was -27.3% (active); in assay [13] it was -61.6% (active); in assay [14], -87.7% (active); in assay [15], -51.2% (active); in assay [16], -54.6% (active).

As to `CN1CCN(c2ccc3nc(-c4ccc5nc(-c6ccc(OCCC(C)(C)C)cc6)[nH]c5c4)[nH]c3c2)CC1`, the growth in assay [18] is -50.1% (active); in [2], -48.9% (active); in assay [3], -2.35% (active); in [4] it was 81.2%; in assay [17], 88.8%; in assay [5] it was 77.7%. The growth in [6] was -83.6% (active); in assay [7] it was 52.1%; in [8], 88%; in [9], 73.4%; in [10], 72.4%; in [11], -37.8% (active). For the same compound, the growth is -82.6% (active) in assay [12]; -61.3% (active) in assay [13]; -95% (active) in [14]; -64.6% (active) in assay [15]; -60.6% (active) in [16].

Consider `Cn1cc(-c2ccc(-c3cn(C)c4ncccc34)[nH]2)c2cccnc21`, for which the growth in [18] is 31.9%; in [2] it was 23.3%; in assay [3], -6.91% (active); in assay [4], -44.4% (active); in [17], 106%; in [5] it was 73.8%. Besides, the growth in assay [6] was -36.9% (active); in [7], 45.7%; in assay [8], 76%; in [9], -29.1% (active); in assay [10] it was -12% (active); in assay [11], 86.6%. In addition, the growth in assay [12] was 24%; in assay [13], 75.2%; in assay [14], 67.3%; in assay [15] it was 33.3%; in assay [16] it was 14.6%.

As to `CC(=O)Oc1ccc(Nc2c3ccccc3nc3ccccc23)cc1`, the growth in assay [18] is -16.2% (active); in assay [2], -58.9% (active); in assay [3], 18%; in [4], 13.8%; in assay [17], 3.92% (active); in [5], -11.8% (active). Also, the growth in [6] was 9.24% (active); in [7], 25.1%; in assay [8] it was 23.8%; in assay [9], 7.4% (active); in assay [10], 55.2%; in assay [11] it was 8.19% (active). Further, the growth in assay [12] was 3.73% (active); in [13] it was 3.91% (active); in assay [14] it was 14%; in [16], 18.1%.
